FMDV inh: High Throughput Screening for Foot and Mouth Disease Virus Antivirals; FMDV antiviral cell-based qHTS; Potency, µM (series often up to 57.9 µM), for inactives: at the top dose activity change, negative = inhibition, most hits filed as inhibitors; 1.2% of 410,000 active; calls by dose curve; tested in HEK293T cells; note: read-out not given here; potency is the fitted concentration of half-maximal effect; % is set by controls: 0 for no effect and ±100 for the full control effect; nearly all actives have a fitted effect of over 45% in size
Sm TGR inh: qHTS Assay for the Inhibitors of Schistosoma Mansoni Peroxiredoxins; Schistosoma mansoni thioredoxin glutathione reductase (TGR), Q962Y6; Potency, µM (highest dose often 114 µM), for inactives: at the highest dose activity change, negative = inhibition, hits mostly inhibitors; 3% of 360,000 active; purified TGR, DTNB reduction, TNB absorbance 405 nm; active = well fitted inhibition curve with a large enough effect; inconclusive = small, poorly fitted or top-dose-only effect; inactive = no such curve, though single readings can be large or run the other way; note: potency is the fitted concentration of half-maximal effect; % is set by controls: 0 for no effect and ±100 for the full control effect; nearly all actives have a fitted effect of over 60% in size
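TGR 20 nM + NADPH 100 uM (dispensed conc.), cpd preinc 15 min RT; start with NADPH (500 uM addition) then DTNB (15 mM addition). Kinetic TNB absorbance, 405 nm filter. Four-parameter Hill fit across titration.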
Shiga inhibitor: A qHTS for Small Molecule Inhibitors of Shiga Toxin; Vero cells, Shiga toxin protein synthesis inhibition reporter; inhibition, % at 38.7 µM; 9.2% of 290,000 active; in the data active = inhibition mostly above about 28%, no sharp cut-off; inactive = mostly below about 43%; note: 0% is about no effect
CHX counter: Cycloheximide Counterscreen for Small Molecule Inhibitors of Shiga Toxin; cell reporter, cycloheximide protein synthesis inhibition counterscreen; max response, %; 12% of 300,000 active; in the data active = max response mostly above about 13%, no sharp cut-off; inactive = mostly below about 14%; note: read at 38.3 µM for the half of the compounds with a filed dose; 0% is about no effect
Numbers without * were called inactive; ? = inconclusive; . = no result given; + = active, no number. Sampled rows, rich in hits. Any-hit rate of the full collection: about 12%.

SMILES | FMDV inh | Sm TGR inh | Shiga inhibitor | CHX counter
Cc1cc2oc(C(=O)Nc3ccc(S(=O)(=O)Nc4ncccn4)cc3)cc(=O)c2cc1C | -1% | 1% | . | .
CCc1nn2c(=O)cc(COC(=O)c3ccccc3NC(=O)C3CCCCC3)nc2s1 | 31% | -1% | . | .
C/C(=N\NS(=O)(=O)c1ccc(Cl)c([N+](=O)[O-])c1)c1ccc(C)o1 | 2% | 6.3µM* | -3 | -5
Cc1sc2ncnc(N3CCC(C(=O)NCC(=O)Nc4ccc(F)c(F)c4)CC3)c2c1C | ? | -10% | -14 | 0
Cc1ccc(CC(=O)N/N=C/c2ccc3c(c2)OCO3)cc1 | 71% | 0% | 43* | 26*
O=C(CS(=O)(=O)c1ccc2ccccc2c1)N1CCCCCC1 | 31% | 2% | 51* | 44*
CSc1cccc(NC(=O)c2cnn(-c3ccc(F)cc3)c2-n2cccc2)c1 | ? | 7% | . | .
Clc1ccc(CSc2nc3ccncc3[nH]2)cc1 | -59% | 3% | 51* | 51*
O=C(CSc1ccc(-c2ccccc2)nn1)N1CCOCC1 | 43% | 4% | 19 | 24*
Cc1ccc(-c2nc3c4ccccc4n(CC(=O)N4CCN(c5ccc(F)cc5)CC4)c(=O)n3n2)cc1 | -3% | 4% | . | .
Cc1cc(NC(=O)N2CCC(CN3CCOCC3)CC2)ccc1Br | 20% | 3% | . | .
Cc1ccccc1CNC(=O)c1cccc(NC(=O)N2CCSc3ncccc32)c1 | ? | -7% | . | .
Cc1ccc(Cn2c(-n3nc(C)cc3C)nc3c2c(=O)[nH]c(=O)n3C)cc1 | -17% | 1% | -8 | -2
COc1ccc(CNc2cc(NCCCO)c([N+](=O)[O-])c3nonc23)cc1 | -30% | 22µM* | -5 | 5
O=C1NC(c2ccccc2)C(C(=O)c2cccs2)C(O)(C(F)(F)F)N1 (stereo not given) | -6% | 32µM* | 25 | 10
CCOc1ccc(NCc2cc3cc(OC)ccc3[nH]c2=O)cc1 | ? | -2% | 22 | -1
Cc1ccccc1CNC(=O)Nc1ccc(Cl)cc1 | 16% | -19% | 69* | 34*
CSc1nc2ccc(NC(=O)NC(=O)c3c(F)cccc3F)cc2s1 | 29% | -1% | 20 | 17*
Cc1ccccc1CN1C(=O)C(O)(c2c[nH]c3ccccc23)c2cc(Cl)ccc21 (stereo not given) | -24% | 10% | . | .
Cc1ccccc1OCC(O)CN1C(=O)c2ccccc2C1=O (stereo not given) | 67% | 2% | 39* | 37*
Cc1cccc(-c2nnc(SCCC(=O)O)o2)c1 | ? | -9% | . | .
O=C(NC1CCCCCCC1)c1ccc2c(c1)OCO2 | -21% | -20% | 48* | 42*
Nc1nn(-c2cccc(F)n2)cc1-c1ccccc1 | -37% | 0% | 107* | 40*
COc1ccc(-n2c(=O)c3sc4ccccc4c3n(CC(=O)N3CCCC3)c2=O)cc1 | 0% | 6% | . | .
Oc1ccc(N=Nc2ccc3c(c2)OCCO3)c(O)c1 | ? | 3% | 25 | 22*
SMILES | FMDV inh | Sm TGR inh | Shiga inhibitor | CHX counter
Cc1ccc(C(C(=O)NCc2ccco2)N(C(=O)CNC(=O)c2cccs2)c2ccc(C)cc2C)cc1 (stereo not given) | . | 11% | 68* | 16*
CC1CCc2nc3ncn(Cc4ccccc4C#N)c(=O)c3cc2C1 (stereo not given) | -10% | 6% | . | .
O=C(Nc1ccc2c(c1)OCCO2)N1CCN(c2ccccc2)CC1 | -1% | -1% | 47* | 20*
CCCN1Cc2cccc(C(=O)Nc3ccc(-c4nc5ccccc5[nH]4)cc3)c2C1=O | 28% | -24% | 8 | 18*
C/C(=N/NC(=O)c1ccco1)c1ccc(Br)s1 | 40% | 0% | 35* | 26*
COC(=O)C1=NN(N=O)C2(CC(=O)N(c3cc(C)cc(C)c3)C2=O)C1 (stereo not given) | 0% | 25µM* | -4 | -2
CCCSc1nc2c([nH]c3ccccc32)c(=O)n1C | -14% | 4% | . | .
NC(=O)c1cc(S(=O)(=O)NCC2CCC(C(=O)Nc3ccc(Cl)cc3)CC2)cs1 (stereo not given) | -20% | 4% | . | .
COc1cccc(CN2C(=O)CN(C3CCCCC3)C(=O)C2c2ccc(OC)c(OC)c2)c1 (stereo not given) | -22% | 1% | . | .
Cc1ccc(CNC(=O)c2cn(C)c3ccc(S(=O)(=O)N(C)C4CCCCC4)cc3c2=O)cc1 | 15% | 1% | . | .
Cc1ccccc1OC(=O)CSc1nnc(-c2ccc3c(c2)OCO3)o1 | ? | 0% | . | .
CCC12CN3CC(CC)(CN(C1)C3c1cccc(OC)c1O)C2=O (stereo not given) | -20% | 1% | . | .
N#C/C(=C\c1ccccc1C(F)(F)F)C(=O)Nc1ccccc1 | 22% | 2% | -3 | 17*
CN(CC(=O)Nc1ccc(N2CCOCC2)cc1)C(=O)CCNC(=O)c1ccccc1Cl | -7% | -12% | . | .
Cc1cccc2nc(CSc3nnc(N)s3)cn12 | 49% | -4% | 65* | 22*
O=C(NCc1ccccc1F)C1CCN(c2nn3cc(-c4ccc(F)cc4)nc3s2)CC1 | 35% | 1% | . | .
CCOc1cc(/C=N/NC(=O)CSc2cccc3cccnc23)ccc1O | -16% | -3% | 19 | -3
Cc1ccc(S(=O)(=O)Cc2nc(-c3ccc(C(=O)NCc4ccccc4)cc3)oc2C)cc1 | -9% | 32µM* | . | .
CCOC(=O)c1noc2ncn(CC(=O)O)c(=O)c12 | 34% | -7% | . | .
COc1ccc(N/C=C\C(=O)c2ccc(C)cc2)cc1OC | 20% | -1% | 85* | 46*
O=C(OCC(=O)N1CCc2ccccc21)c1c2c(nc3ccccc13)CCCCC2 | 3% | -8% | + | 20*
Cc1ccc2nc(NC(=S)NC(=O)c3ccco3)sc2c1 | 42% | ? | 138* | 67*
O=C(NCCCCc1ccccc1)c1ccc(Br)o1 | 14% | 4% | 15 | 18*
O=C(CS(=O)(=O)c1ccc(Cl)cc1)Nc1nccs1 | 3% | . | . | .
Cc1ccc(C(=O)NCC(c2ccco2)S(=O)(=O)c2ccc(Cl)cc2)cc1C (stereo not given) | -29% | 11µM* | . | .
SMILES | FMDV inh | Sm TGR inh | Shiga inhibitor | CHX counter
CCc1ccc(CN2CCC(CO)(CC3CCCCO3)CC2)o1 (stereo not given) | -7% | 0% | -1 | -1
COc1ccc(-c2cc3ccc(O)cc3oc2=O)cc1 | 16% | -36% | 74* | 37*
COc1ccccc1-c1c(-c2ccc(O)cc2O)n[nH]c1C(F)(F)F | 16µM* | 4% | -5 | 0
CC(=O)Nc1ccc(N/C=C/C(=O)c2ccc(C)cc2)cc1 | 35% | 2% | 55* | 27*
Cc1cc(=O)n(CC(=O)N2CCCCC2)c2c1c(C)nn2C | 9% | 0% | . | .
Cc1ccccc1Cn1ccn(-c2ccc(F)c(F)c2)c(=O)c1=O | -9% | 1% | . | .
COc1ccc(C2(C)NC(=O)N(CC(=O)Nc3ccc(-c4nc5ccc(C)cc5s4)cc3)C2=O)cc1 (stereo not given) | 5% | -13% | 112* | 64*
COc1cc2ccccc2cc1C(=O)NC(=S)Nc1cccc(C(=O)O)c1C | -3% | ? | 9 | 2
COCCC(=O)N1CCC(Oc2ccc(C(=O)N3CCCCCCC3)cc2)CC1 | 11% | -25% | 20 | -2
O=C(/C(N=Nc1cccc(C(F)(F)F)c1)=C(/O)c1cccs1)C(F)(F)F | -14% | 16% | 66* | 35*
O=C(Nc1nc(-c2ccccn2)cs1)c1cc(Cl)ccc1[N+](=O)[O-] | -24% | -25% | 21 | 11

Screens: PubChem BioAssay, National Center for Advancing Translational Sciences (NCATS)
